The whole screen tested about 39,000 compounds, of which about 1,500 (3.8%) were called active. Only a selection was taken, and actives are over-represented in it overall.
tested on: HSkMC (human skeletal muscle cells); experiment: cytotoxicity call (relative viability < 0.9); conditions: 10 µM

Structure (SMILES) | cytotoxicity call
C[C@H]1CN([C@@H](C)CO)C(=O)c2cccc(NC(=O)Nc3ccc(C(F)(F)F)cc3)c2O[C@H]1CN(C)Cc1ccc(C(F)(F)F)cc1 | inactive
c1cc(CCN2CCNCC2)ccn1 | inactive
COCC(=O)N1C[C@@H](C)[C@H](OC)CN(C)C(=O)c2ccc(NC(=O)c3ccc(F)cc3)cc2OC[C@@H]1C | inactive
C[C@@H]1CC[C@@]2(OC1)O[C@H]1C[C@H]3[C@H]4C[C@@H](O)[C@H]5C[C@@H](O[C@@H]6O[C@H](CO)[C@H](O[C@@H]7O[C@H](CO)[C@@H](O)[C@H](O[C@@H]8OC[C@@H](O)[C@H](O)[C@H]8O)[C@H]7O[C@@H]7O[C@H](CO)[C@@H](O)[C@H](O)[C@H]7O)[C@H](O)[C@H]6O)[C@H](O)C[C@]5(C)[C@@H]4CC[C@]3(C)[C@H]1[C@@H]2C | inactive
CC(C)(C)S(=O)N1Cc2cc(C(=O)N3CCN(Cc4ccccc4)CC3)nc(-c3cccc(-c4cc5ccccc5o4)c3)c2[C@H]1CCO (stereo not given in full) | active
O=C(Nc1ccccc1)Nc1ccccc1 | inactive
C[C@@H]1CCCCO[C@@H](CN(C)Cc2ccc(C(=O)O)cc2)[C@@H](C)CN([C@@H](C)CO)C(=O)c2cc(NC(=O)Nc3cccc4ccccc34)ccc2O1 | inactive
Cc1ccc(S(=O)(=O)Nc2ccc3c(c2)C(=O)N([C@@H](C)CO)C[C@@H](C)[C@H](CN(C)CC2CCCCC2)OCCCC[C@H](C)O3)cc1 | inactive
Cc1ccc(S(=O)(=O)Nc2ccc3c(c2)C(=O)N([C@H](C)CO)C[C@H](C)[C@@H](CN(C)Cc2ccc(C(F)(F)F)cc2)O3)cc1 | inactive
CCCNC(=O)N(C)C[C@@H]1Oc2cc(C#Cc3cccc(F)c3)ccc2S(=O)(=O)N([C@@H](C)CO)C[C@H]1C | inactive
COc1ccc(S(=O)(=O)Nc2ccc3c(c2)C(=O)N([C@@H](C)CO)C[C@@H](C)[C@@H](CN(C)C(=O)NC2CCCCC2)OCCCC[C@H](C)O3)cc1 | inactive
Cc1noc(C)c1NC(=O)N(C)C[C@@H]1Oc2ccc(NC(=O)c3ccncc3)cc2CC(=O)N([C@H](C)CO)C[C@H]1C | inactive
C[C@H]1[C@H]([Si](C)(C)F)[C@@H](CC(=O)N2Cc3ccccc3C[C@H]2CO)O[C@]12C(=O)N(c1ccccc1)c1ccccc12 | inactive
C[C@@H]1CN([C@H](C)CO)C(=O)Cc2cc(NC(=O)Nc3ccc(C(F)(F)F)cc3)ccc2O[C@H]1CN(C)Cc1ccccc1 | active
Cc1ccc(S(=O)(=O)Nc2ccc3c(c2)C(=O)N([C@@H](C)CO)C[C@H](C)[C@H](CN(C)Cc2ccc(C(=O)O)cc2)OCCCC[C@@H](C)O3)cc1 | inactive
C[C@H](CO)N1C[C@H](C)[C@@H](CN(C)CC2CCCCC2)OCCCC[C@H](C)Oc2ccc(NC(=O)CCCCCC(=O)Nc3ccccc3N)cc2C1=O | inactive
COc1ccc(NC(=O)N(C)C[C@H]2OCCCC[C@@H](C)Oc3ccc(NC(=O)CCC(F)(F)F)cc3C(=O)N([C@H](C)CO)C[C@H]2C)cc1 | inactive
Cc1ncc(NC(=O)c2ccc(CN3CCN(C)CC3)c(C(F)(F)F)c2)cc1Nc1nccc(-c2cccnc2)n1 | inactive
C[C@H]1CN([C@@H](C)CO)C(=O)c2cc(NC(=O)Cc3cn(C)c4ccccc34)ccc2O[C@@H]1CN(C)Cc1ccc(Oc2ccccc2)cc1 | active
COc1ccc2c3c([nH]c2c1)[C@@H](CO)N(Cc1ccc(cc1)Cl)C[C@]13CN(CCc2ccccc2)C1 | active
CN(C)CCCNC(=O)C[C@H]1CC[C@H]2[C@@H](COC[C@H](O)CN2C(=O)Nc2cc(Cl)cc(Cl)c2)O1 | inactive
C[C@@H]1CCCCO[C@@H](CN(C)Cc2ccc(Cl)c(Cl)c2)[C@H](C)CN([C@@H](C)CO)C(=O)c2cc(N(C)C)ccc2O1 | inactive
COC(=O)COc1nsnc1N1CCOCC1 | inactive
C[C@H](CO)N1C[C@H](C)[C@H](CN(C)CC2CC2)OCCCC[C@H](C)Oc2ccc(NS(=O)(=O)c3ccc(Cl)cc3)cc2C1=O | inactive

Structure (SMILES) | cytotoxicity call
C[C@H](CO)N1C[C@H](C)[C@H](CN(C)S(=O)(=O)c2cccc(F)c2)Oc2ncc(C#CC3(O)CCCC3)cc2C1=O | inactive
C[C@H]1CN([C@@H](C)CO)C(=O)Cc2cc(NS(C)(=O)=O)ccc2O[C@@H]1CN(C)Cc1ccc(C(F)(F)F)cc1 | inactive
COCC(=O)N1CC[C@]2(CC1)CN([C@@H](CO)c1[nH]c3cc(ccc3c12)OC)S(=O)(=O)C | inactive
O=C(C[C@@H]1C[C@H]2c3cc(NS(=O)(=O)c4ccc(F)cc4)ccc3O[C@H]2[C@H](CO)O1)NCCN1CCCCC1 | inactive
C[C@@H]1CN([C@@H](C)CO)C(=O)Cc2cc(NC(=O)Nc3ccc(C(F)(F)F)cc3)ccc2O[C@H]1CN(C)C(=O)Nc1ccc(C(F)(F)F)cc1 | inactive
COc1ccc(-c2oc3c(CC=C(C)C)c(OC4OC(CO)C(O)C(O)C4O)cc(O)c3c(=O)c2OC2OC(C)C(O)C(O)C2O)cc1 (stereo not given) | inactive
COc1ccc(S(=O)(=O)N(C)C[C@@H]2OCCCC[C@@H](C)Oc3ccc(NS(=O)(=O)c4cn(C)cn4)cc3C(=O)N([C@@H](C)CO)C[C@H]2C)cc1 | inactive
C[C@H](CO)N1C[C@H](C)[C@H](CN(C)S(=O)(=O)c2ccc(Cl)cc2)Oc2c(NC(=O)Nc3ccc(C(F)(F)F)cc3)cccc2C1=O | inactive
C[C@@H]1CN([C@@H](C)CO)C(=O)c2cc(NC(=O)Cn3cnnn3)ccc2O[C@@H]1CN(C)Cc1ccccc1 | inactive
C[C@H](CO)N1C[C@H](C)[C@H](CN(C)C(=O)C2CCCCC2)OCCCC[C@H](C)Oc2ccc(NC(=O)Nc3ccc4c(c3)OCO4)cc2C1=O | inactive
O=C1N(Cc2ccccc2)Cc2ccccc2[C@H]2OC(c3ccc(OCCCO)cc3)=N[C@@]12Cc1ccccc1 | inactive
Clc1ccc(CSC(Cn2ccnc2)c2ccc(Cl)cc2Cl)cc1.O=[N+]([O-])O (stereo not given) | active
C[C@H](CO)N1C[C@H](C)[C@@H](CN(C)Cc2ccc(-c3ccccc3)cc2)OCc2ccccc2-c2c(n(C)c3ccccc23)C1=O | inactive
Cl.Cl.N=C(NCCCCCCNC(=N)NC(=N)Nc1ccc(Cl)cc1)NC(=N)Nc1ccc(Cl)cc1 | active
C[C@H](CO)N1C[C@H](C)[C@H](CN(C)C(=O)Nc2ccc(F)cc2)OCCCC[C@H](C)Oc2ccc(NC(=O)Nc3ccc(F)cc3)cc2C1=O | inactive
COc1ccc(S(=O)(=O)Nc2ccc3c(c2)C(=O)N([C@H](C)CO)C[C@H](C)[C@@H](CN(C)Cc2ccc(C(=O)O)cc2)OCCCC[C@H](C)O3)cc1 | inactive
NCC[C@@H]1CC[C@@H](NC(=O)c2ccccc2F)[C@@H](CO)O1 | inactive
O=C(C[C@H]1C=C[C@@H](NC(=O)Cc2ccccn2)[C@@H](CO)O1)NCCCN1CCOCC1 | inactive
O=C(C[C@@H]1CC[C@H]2[C@@H](COC[C@@H](O)CN2S(=O)(=O)c2ccccc2)O1)NCCN1CCCC1 | inactive
C[C@H](CO)N1C[C@H](C)[C@H](CN(C)Cc2ccc(Oc3ccccc3)cc2)Oc2c(NC(=O)c3ccc(-c4nccs4)cc3)cccc2C1=O | active
C[C@@H]1CN([C@H](C)CO)C(=O)Cc2cc(NC(=O)Nc3ccc(F)cc3)ccc2O[C@H]1CN(C)Cc1ccc(C(F)(F)F)cc1 | active
COc1cc2c(=O)c(-c3ccc4c(c3)OCO4)coc2c2c1OC(C)(C)C=C2 | inactive
Cc1ccc(S(=O)(=O)Nc2ccc3c(c2)C(=O)N([C@H](C)CO)C[C@@H](C)[C@H](CN(C)Cc2ccc(Cl)c(Cl)c2)OCCCC[C@@H](C)O3)cc1 | inactive
C[C@@H]1CN([C@H](C)CO)C(=O)c2cccc(NC(=O)Nc3ccc(C(F)(F)F)cc3)c2O[C@@H]1CN(C)C(=O)Nc1cccc2ccccc12 | active

Structure (SMILES) | cytotoxicity call
C[C@H](CO)N1C[C@H](C)[C@H](CN(C)Cc2ccc(-c3ccccc3)cc2)Oc2ccc(NS(=O)(=O)c3ccc(F)cc3)cc2C1=O | inactive
C[C@H](CO)N1C[C@H](C)[C@H](CN(C)C(=O)NC2CCCCC2)Oc2ccc(NS(=O)(=O)c3cn(C)cn3)cc2C1=O | inactive
C[C@H](CO)N1C[C@H](C)[C@@H](CN(C)Cc2ccc(C(=O)O)cc2)Oc2c(NC(=O)c3ccc(-c4nccs4)cc3)cccc2C1=O | inactive
C[C@H](O)C#Cc1ccc2c(c1)O[C@H](CN(C)C(=O)Nc1ccccc1)[C@H](C)CN([C@H](C)CO)S2(=O)=O | inactive
COc1ccc(CN(C)C[C@@H]2OCCCC[C@H](C)Oc3ccc(NC(=O)Nc4ccc(F)cc4)cc3C(=O)N([C@@H](C)CO)C[C@@H]2C)cc1 | inactive
C[C@@H]1CCCCO[C@H](CN(C)S(=O)(=O)c2cn(C)cn2)[C@@H](C)CN([C@H](C)CO)C(=O)c2cc(NS(=O)(=O)c3ccc(F)cc3)ccc2O1 | inactive
COC(=O)C1=CC(CCCO)=C[C@@H](c2cccs2)N(Cc2cccc(OC(F)(F)F)c2)C=C1C(=O)OC | inactive
Cc1ccc(OCc2ccc(Cl)cc2)c(C(C)(C)C)c1 | inactive
C[C@H]1CN([C@@H](C)CO)S(=O)(=O)c2ccc(-c3cccnc3)cc2O[C@@H]1CN(C)CC1CCOCC1 | inactive
COc1cc(/C=C/C(=O)NCCCNC(=O)/C=C/c2cc(OC)c(OC)c(OC)c2)cc(OC)c1OC | inactive
CCOC(=O)c1ccc(NC(=S)N[C@@H](NC(=O)c2ccc(Br)cc2)C(Cl)(Cl)Cl)cc1 | active
O=C1OC2(c3ccc(O)cc3Oc3cc(O)ccc32)c2ccccc21 | inactive
COc1ccc(NC(=O)N(C)C[C@H]2Oc3c(NC(=O)C4CC4)cccc3C(=O)N([C@H](C)CO)C[C@H]2C)cc1 | inactive
C[C@@H]1CN([C@@H](C)CO)C(=O)Cc2cc(NC(=O)C3CCCCC3)ccc2O[C@@H]1CN(C)Cc1ccc(C(F)(F)F)cc1 | active
C[C@H]1CN([C@@H](C)CO)S(=O)(=O)c2ccc(-c3cncnc3)cc2O[C@@H]1CN(C)C(=O)C1CCCCC1 | inactive
CCc1nc2ccc(C(=O)N3CCN(S(=O)(=O)CC)CC3)cn2c1N(C)C(=O)c1cccc(OC)c1 | inactive
C[C@H]1CCCCO[C@H](CN(C)Cc2ccc(Cl)c(Cl)c2)[C@@H](C)CN([C@@H](C)CO)C(=O)c2cc(NC(=O)Cc3ccccc3)ccc2O1 | inactive
C[C@H](CO)N1C[C@H](C)[C@H](CN(C)S(=O)(=O)c2ccc(Cl)cc2)Oc2ccc(NC(=O)CCCN(C)C)cc2CC1=O | inactive
CCN(CC)CCNC(=O)COc1ccc(OC)cc1.Cl | inactive
CO[C@@H]1CN(C)C(=O)c2cc(NC(=O)Nc3ccccc3)ccc2OC[C@@H](C)N(C(=O)CN(C)C)C[C@@H]1C | inactive
C[C@@H]1CN([C@@H](C)CO)C(=O)c2cc(NC(=O)Nc3cccc4ccccc34)ccc2O[C@@H]1CN(C)Cc1ccc(Oc2ccccc2)cc1 | active
COCC(=O)N1C[C@H](C)[C@H](OC)CN(C)C(=O)c2cc(NC(=O)c3cc(C)on3)ccc2OC[C@H]1C | inactive

From the antibiotic and cytotoxicity screens of Wong et al. (2023)
